# In PubChem BioAssay (EPA / NIEHS):
# Activity calls are given as the source filed them. The calls were made as follows: active = hit-call score of the fitted dose curve at least 0.9, where 1 is the maximum; inactive = score below 0.9.
# Columns and labels:
# [1] = BSK_hDFCGF_SRB: Viability Assessment in the BioMAP Diversity Plus: hDFCGF Assay (AID 2283061); details: primary human foreskin fibroblasts;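 also: cells exposed to compound for 24 h before the read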
# Outline: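 Human foreskin primary fibroblasts were treated with compound and assessed 24 h after dosing. Total protein was measured by sulforhodamine B staining (0.1% SRB after 10% TCA fixation, 560 nm read) as a cytotoxicity marker, with bidirectional fitting against DMSO baseline.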
# [2] = read-out: TIMP metallopeptidase inhibitor 1 (TIMP1), TIMP1 (gene 7076); assay: BSK_hDFCGF_TIMP1: BioMAP Diversity Plus: hDFCGF Assay for TIMP metallopeptidase inhibitor 1 (TIMP1) Biomarker Activity (AID 2283062); details: primary human foreskin fibroblasts; actives raise or lower the signal
# Outline: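 Primary human foreskin fibroblasts in the hDFCGF system were dosed with compound for 24 h, then TIMP-1 was measured by ELISA. Activity was fitted bidirectionally relative to DMSO control; parallel SRB staining assessed cytotoxicity.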
# [3] = read-out: Monokine induced gamma interferon (MIG), CXCL9 (gene 4283); assay: BSK_hDFCGF_MIG: BioMAP Diversity Plus: hDFCGF Assay for Monokine induced gamma interferon (MIG) Biomarker Activity (AID 2283063); details: primary human foreskin fibroblasts; actives raise or lower the signal
# Outline: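 ELISA read-out of MIG from primary human dermal fibroblasts 24 h post-dosing. Gain or loss of signal fitted bidirectionally, DMSO as baseline.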
# [4] = read-out: Matrix Metallopeptidase 1 (MMP1), MMP1 (gene 4312); assay: BSK_hDFCGF_MMP1: BioMAP Diversity Plus: hDFCGF Assay for Matrix Metallopeptidase 1 (MMP1) Biomarker Activity (AID 2283064); details: primary human foreskin fibroblasts; actives raise or lower the signal
# Outline: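 MMP1 levels quantified by ELISA 24 h after dosing human dermal fibroblast cultures, with parallel SRB total-protein staining for overt cytotoxicity. Data fitted in both directions against DMSO baseline.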
# [5] = read-out: Vascular cell adhesion molecule 1 (VCAM1), VCAM1 (gene 7412); assay: BSK_hDFCGF_VCAM1: BioMAP Diversity Plus: hDFCGF Assay for Vascular cell adhesion molecule 1 (VCAM1) Biomarker Activity (AID 2283065); details: primary human foreskin fibroblasts; actives raise or lower the signal;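 as to AC50: VCAM-1 protein level quantified by ELISA after 24 h chemical exposure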
# Outline: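 Primary human foreskin fibroblasts (hDFCGF system) were dosed with chemical and VCAM-1 was measured by ELISA 24 h later. Bidirectional curve fitting used DMSO as negative control and activity baseline.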
# [6] = read-out: Plasminogen activator inhibitor-1 (PAI1), SERPINE1 (gene 5054); assay: BSK_hDFCGF_PAI1: BioMAP Diversity Plus: hDFCGF Assay for Plasminogen activator inhibitor-1 (PAI1) Biomarker Activity (AID 2283066); details: primary human foreskin fibroblasts; actives raise or lower the signal
# Outline: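 ELISA readout of PAI-1 from primary human skin fibroblast cultures, 24 h after compound addition. Gain or loss of signal was fitted bidirectionally against DMSO baseline.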
# [7] = read-out: Intercellular Adhesion Molecule 1 (ICAM1), ICAM1 (gene 3383); assay: BSK_KF3CT_ICAM1: BioMAP Diversity Plus: KF3CT Assay for Intercellular Adhesion Molecule 1 (ICAM1) Biomarker Activity (AID 2283067); details: primary human keratinocytes with fibroblasts; actives raise or lower the signal
# Outline: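 Human keratinocyte plus foreskin fibroblast primary co-culture was exposed to chemical for 24 h. ICAM-1 was then quantified by ELISA, and the data were fit bidirectionally against DMSO as the negative control and baseline.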
# [8] = read-out: Interferon-gamma inducible Protein 10 (IP10), CXCL10 (gene 3627); assay: BSK_KF3CT_IP10: BioMAP Diversity Plus: KF3CT Assay for Interferon-gamma inducible Protein 10 (IP10) Biomarker Activity (AID 2283068); details: primary human keratinocytes with fibroblasts; actives raise or lower the signal
# Outline: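 ELISA read-out of IP-10 after 24 h chemical dosing of human skin primary co-culture (keratinocytes, foreskin fibroblasts). Gain or loss of signal relative to DMSO, bidirectional curve fit.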
# [9] = BSK_KF3CT_SRB: Viability Assessment in the BioMAP Diversity Plus: KF3CT Assay (AID 2283069); details: primary human keratinocytes with fibroblasts
# Outline: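 Cytotoxicity was gauged by SRB staining (0.1% SRB, 10% TCA fixation, 560 nm) of parallel cultures at 24 h. The cells were primary human skin keratinocytes co-cultured with fibroblasts, and activity was fitted in both directions against DMSO.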
# [10] = read-out: Interleukin-1 alpha (IL1a), IL1A (gene 3552); assay: BSK_KF3CT_IL1a: BioMAP Diversity Plus: KF3CT Assay for Interleukin-1 alpha (IL1a) Biomarker Activity (AID 2283070); details: primary human keratinocytes with fibroblasts; actives raise or lower the signal
# Outline: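 IL-1a was detected by ELISA 24 h after chemical treatment of a co-culture of human skin keratinocytes and foreskin fibroblasts. Gain or loss of signal was fitted against the DMSO baseline.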
# [11] = read-out: Transforming growth factor beta 1 (TGFb1), TGFB1 (gene 7040); assay: BSK_KF3CT_TGFb1: BioMAP Diversity Plus: KF3CT Assay for Transforming growth factor beta 1 (TGFb1) Biomarker Activity (AID 2283072); details: primary human keratinocytes with fibroblasts; actives raise or lower the signal
# Outline: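 Read-out: ELISA for TGF-b1 in keratinocyte/foreskin fibroblast human skin co-culture, 24 h after dosing; bidirectional curve fit vs DMSO baseline; gain or loss of signal scored.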
# [12] = read-out: C-C motif chemokine 2 (Homo sapiens) (UniProt P13500); assay: BSK_KF3CT_MCP1: BioMAP Diversity Plus: KF3CT Assay for Monocyte Chemoattractant Protein 1 (MCP1/CCL2) Biomarker Activity (AID 2283073); details: primary human keratinocytes with fibroblasts; actives raise or lower the signal
# Outline: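 Human keratinocyte plus foreskin fibroblast primary co-culture exposed to chemical for 24 h. MCP-1 levels measured by ELISA. Bidirectional curve fitting relative to DMSO negative control as baseline.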
# [13] = read-out: Matrix Metallopeptidase 9 (MMP9), MMP9 (gene 4318); assay: BSK_KF3CT_MMP9: BioMAP Diversity Plus: KF3CT Assay for Matrix Metallopeptidase 9 (MMP9) Biomarker Activity (AID 2283074); details: primary human keratinocytes with fibroblasts; actives raise or lower the signal;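 as to AC50: MMP9 protein level quantified by ELISA in the co-culture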
# Outline: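 MMP-9 quantified by ELISA after 24 h chemical treatment of primary human skin keratinocyte/fibroblast co-cultures; gain or loss fitted against DMSO, with parallel SRB staining (0.1% SRB, 560 nm) for overt cytotoxicity.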
# [14] = read-out: urokinase plasminogen activator (uPA), PLAU (gene 5328); assay: BSK_KF3CT_uPA: BioMAP Diversity Plus: KF3CT Assay for urokinase plasminogen activator (uPA) Biomarker Activity (AID 2283075); details: primary human keratinocytes with fibroblasts; actives raise or lower the signal
# Outline: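 ELISA read-out of uPA 24 h after dosing human skin keratinocytes co-cultured with foreskin fibroblasts. Signal change fitted both ways relative to DMSO; sulforhodamine B on parallel cultures marks overt cytotoxicity.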
# CD40, CD40 (gene 958) = assay: BSK_LPS_CD40: BioMAP Diversity Plus: LPS Assay for CD40 Biomarker Activity (AID 2283076); details: primary human HUVEC with PBMC; actives raise or lower the signal
# Outline: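 Primary human umbilical vein endothelial cells co-cultured with peripheral blood mononuclear cells, LPS-stimulated, were dosed with chemical and read 24 h later. CD40 levels were measured by ELISA and fitted bidirectionally against DMSO as negative control and baseline.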
# [15] = read-out: E-selectin (Homo sapiens) (UniProt P16581); assay: BSK_LPS_Eselectin: BioMAP Diversity Plus: LPS Assay for Eselectin Biomarker Activity (AID 2283077); details: primary human HUVEC with PBMC; actives raise or lower the signal
# Outline: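 Human umbilical vein endothelial cells co-cultured with peripheral blood mononuclear cells under LPS stimulation; E-selectin measured by ELISA 24 h after chemical dosing. Activity fitted bidirectionally against DMSO as negative control and baseline.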
# [16] = read-out: Interleukin-1 alpha (IL1a), IL1A (gene 3552); assay: BSK_LPS_IL1a: BioMAP Diversity Plus: LPS Assay for Interleukin-1 alpha (IL1a) Biomarker Activity (AID 2283080); details: primary human HUVEC with PBMC; actives raise or lower the signal
# Outline: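 Human umbilical vein endothelial cells co-cultured with peripheral blood mononuclear cells were LPS-stimulated and exposed to test chemicals for 24 h. IL-1 alpha was quantified by ELISA, with bidirectional curve fitting against DMSO as the negative control and baseline.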
# [17] = read-out: Interleukin-8 (IL8), CXCL8 (gene 3576); assay: BSK_LPS_IL8: BioMAP Diversity Plus: LPS Assay for Interleukin-8 (IL8) Biomarker Activity (AID 2283078); details: primary human HUVEC with PBMC; actives raise or lower the signal
# Outline: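 Human umbilical vein endothelial cells co-cultured with PBMC were stimulated with LPS; IL-8 levels were measured by ELISA 24 h after chemical dosing. Activity was fitted bidirectionally against DMSO as negative control and baseline.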
# [18] = read-out: TIMP metallopeptidase inhibitor 2 (TIMP2), TIMP2 (gene 7077); assay: BSK_KF3CT_TIMP2: BioMAP Diversity Plus: KF3CT Assay for TIMP metallopeptidase inhibitor 2 (TIMP2) Biomarker Activity (AID 2283071); details: primary human keratinocytes with fibroblasts; actives raise or lower the signal
# Outline: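 ELISA readout of TIMP-2 in keratinocyte plus foreskin fibroblast co-cultures (human skin primary cells), 24 h post-dose. Gain or loss of signal fitted relative to DMSO.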
# [19] = BSK_LPS_SRB: Viability Assessment in the BioMAP Diversity Plus: LPS Assay (AID 2283079); details: primary human HUVEC with PBMC;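 also: total protein by sulforhodamine B absorbance as a cytotoxicity measure; measured one day after compound addition; fitted in both directions against DMSO so loss or gain of signal counts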
# Outline: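 Human umbilical vein endothelial cells co-cultured with PBMC (LPS system) were dosed for 24 h. Total protein was stained with 0.1% sulforhodamine B after 10% TCA fixation, read at 560 nm, and fitted bidirectionally against DMSO baseline.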
# Sequence of E-selectin (Homo sapiens) (P16581 whole entry, looked up): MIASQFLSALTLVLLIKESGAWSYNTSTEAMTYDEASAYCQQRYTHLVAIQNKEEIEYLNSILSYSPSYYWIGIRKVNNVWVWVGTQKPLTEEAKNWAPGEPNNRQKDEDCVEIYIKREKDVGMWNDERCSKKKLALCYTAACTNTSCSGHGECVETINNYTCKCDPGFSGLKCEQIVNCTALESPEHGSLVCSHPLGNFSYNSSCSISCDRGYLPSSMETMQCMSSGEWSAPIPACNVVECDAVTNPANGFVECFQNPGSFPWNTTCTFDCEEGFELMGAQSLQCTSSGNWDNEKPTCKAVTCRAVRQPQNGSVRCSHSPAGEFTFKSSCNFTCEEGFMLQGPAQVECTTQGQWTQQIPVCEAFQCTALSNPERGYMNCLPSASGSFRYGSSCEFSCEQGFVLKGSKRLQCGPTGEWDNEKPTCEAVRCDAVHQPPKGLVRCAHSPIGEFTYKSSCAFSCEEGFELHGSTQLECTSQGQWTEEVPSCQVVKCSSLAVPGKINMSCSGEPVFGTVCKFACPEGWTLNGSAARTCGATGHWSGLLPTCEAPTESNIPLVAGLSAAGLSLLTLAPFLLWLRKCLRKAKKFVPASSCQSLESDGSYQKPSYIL
compound,measurement,setting,value
Clc1ccc(C(c2ccc(Cl)cc2)C(Cl)Cl)cc1,AC50,[1],9.91 µM (active)
same,AC50,[2],11.2 µM (active)
same,AC50,[3],11.8 µM (active)
same,AC50,[4],10.8 µM (active)
same,AC50,[5],9.19 µM (active)
same,AC50,[6],7.29 µM (active)
same,AC50,[7],15.5 µM (active)
same,AC50,[8],13.9 µM (active)
same,AC50,[9],12.8 µM (active)
same,AC50,[10],13.8 µM (active)
same,AC50,[11],9.57 µM (active)
same,AC50,[12],10.4 µM (active)
same,AC50,[13],10.2 µM (active)
same,AC50,[14],11.6 µM (active)
same,AC50,"CD40, CD40 (gene 958)",29 µM (active)
same,AC50,[15],30.3 µM (active)
same,AC50,[16],28.6 µM (active)
Oc1ccc2ccc3cccc4ccc1c2c34,AC50,[1],20 µM (active)
same,outcome,[2],inactive
same,AC50,[3],7.57 µM (active)
same,outcome,[4],inactive
same,AC50,[5],8.34 µM (active)
same,AC50,[6],22.5 µM (active)
same,outcome,[7],inactive
same,AC50,[8],26.7 µM (active)
same,outcome,[9],inactive
same,AC50,[10],20 µM (active)
same,AC50,[11],31.7 µM (active)
same,outcome,[12],inactive
same,outcome,[14],inactive
same,AC50,"CD40, CD40 (gene 958)",20 µM (active)
same,AC50,[15],31.4 µM (active)
same,AC50,[17],30.5 µM (active)
same,AC50,[16],29.2 µM (active)
CCCCCCCCCCCCCN1CC(C)OC(C)C1 (stereo unspecified),outcome,[1],inactive
same,outcome,[3],inactive
same,outcome,[4],inactive
same,outcome,[5],inactive
same,outcome,[6],inactive
same,outcome,[7],inactive
same,outcome,[8],inactive
same,outcome,[9],inactive
same,outcome,[10],inactive
same,outcome,[18],inactive
same,outcome,[11],inactive
same,outcome,[12],inactive
same,outcome,[13],inactive
same,outcome,[14],inactive
same,outcome,"CD40, CD40 (gene 958)",inactive
same,outcome,[15],inactive
same,outcome,[17],inactive
same,outcome,[16],inactive
Cc1ccc([N+](=O)[O-])cc1,outcome,[1],inactive
same,outcome,[2],inactive
same,outcome,[3],inactive
same,outcome,[4],inactive
same,outcome,[5],inactive
same,outcome,[6],inactive
same,outcome,[7],inactive
same,outcome,[8],inactive
same,outcome,[9],inactive
same,outcome,[10],inactive
same,outcome,[11],inactive
same,outcome,[12],inactive
same,outcome,[14],inactive
same,outcome,"CD40, CD40 (gene 958)",inactive
same,outcome,[15],inactive
same,outcome,[17],inactive
same,outcome,[19],inactive
same,outcome,[16],inactive
COP(=S)(OC)SCN1C(=O)c2ccccc2C1=O,outcome,[1],inactive
same,outcome,[3],inactive
same,outcome,[4],inactive
same,outcome,[5],inactive
same,outcome,[6],inactive
same,outcome,[7],inactive
same,outcome,[8],inactive
same,outcome,[9],inactive
same,outcome,[10],inactive
same,outcome,[18],inactive
same,outcome,[11],inactive
same,outcome,[12],inactive
same,outcome,[13],inactive
same,outcome,[14],inactive
same,outcome,"CD40, CD40 (gene 958)",inactive
same,outcome,[15],inactive
same,outcome,[17],inactive
same,outcome,[19],inactive
same,outcome,[16],inactive
O=P(OCCCl)(OCCCl)OCCCl,outcome,[1],inactive
same,outcome,[3],inactive
same,outcome,[4],inactive
same,outcome,[5],inactive
same,outcome,[6],inactive
same,outcome,[7],inactive
same,outcome,[8],inactive
same,outcome,[9],inactive
same,outcome,[10],inactive
same,outcome,[18],inactive
same,outcome,[11],inactive
same,outcome,[12],inactive
same,outcome,[13],inactive
same,outcome,[14],inactive
same,outcome,"CD40, CD40 (gene 958)",inactive
same,outcome,[15],inactive
same,outcome,[17],inactive
same,outcome,[19],inactive
same,outcome,[16],inactive
Nc1ccc([N+](=O)[O-])cc1,outcome,[1],inactive
same,outcome,[3],inactive
same,outcome,[4],inactive
same,outcome,[5],inactive
same,outcome,[6],inactive
same,outcome,[7],inactive
same,outcome,[8],inactive
same,outcome,[9],inactive
same,outcome,[10],inactive
same,outcome,[18],inactive
same,outcome,[11],inactive
same,outcome,[12],inactive
same,outcome,[13],inactive
same,outcome,[14],inactive
same,outcome,"CD40, CD40 (gene 958)",inactive
same,outcome,[15],inactive
same,outcome,[17],inactive
same,outcome,[16],inactive
